Results published in PubChem BioAssay.
A number with no mark means an inactive call. Inconclusive results are not listed. Activity calls are given as the source filed them. Unless noted, no cut-off is given here; in the data, nearly all actives have AC50 up to about 26 µM.

Test system: Aerobactin synthetase IucA (Klebsiella pneumoniae)
Test: IucA aerobactin synthetase inhibitors, biochemical, Tocris library, absorbance (AID 1345561; call rule not given here;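 note: 100% = enzyme without compound and 0% = no enzyme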)
Conditions: purified IucA enzyme assay, absorbance (OD) read-out; stronger effect = lower value; concentration not given here

SMILES	remaining activity
CCC(=O)O[C@]1(C(=O)SCF)[C@H](C)C[C@H]2[C@@H]3C[C@H](F)C4=CC(=O)C=C[C@]4(C)[C@@]3(F)[C@@H](O)C[C@@]21C	125%
NC(N)=NC(=O)Cc1c(Cl)cccc1Cl	114%
NS(=O)(=O)c1cc2c(cc1Cl)NC(C1CC3C=CC1C3)NS2(=O)=O (stereo unspecified)	94.1%
CCCCNc1c(C(=O)OCC)c(C)nc2c1cnn2CC	94.8%
Cc1cc2c(C(C)C)c(O)c(O)c(C=O)c2c(O)c1-c1c(C)cc2c(C(C)C)c(O)c(O)c(C=O)c2c1O	103%
COc1cc(C(=O)OCCCN2CCCN(CCCOC(=O)c3cc(OC)c(OC)c(OC)c3)CC2)cc(OC)c1OC	90.6%
COC(=O)[C@H]1[C@H]2C[C@@H]3c4[nH]c5cc(OC)ccc5c4CCN3C[C@H]2C[C@@H](OC(=O)c2cc(OC)c(OC)c(OC)c2)[C@@H]1OC	124%
CN1CCN2c3ccccc3Cc3ccccc3C2C1 (stereo unspecified)	115%
O=C(O)CN1C(=O)c2cccc3cccc(c23)C1=O	110%

Test system: not listed separately
Test: growth inhibition of DIPG glioma cells, dose response, cell-based, SU-DIPG-XVII, MIPE5.0, CellTiter-Glo, qHTS (AID 1347060);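 for AC50: cells exposed to compound for 48 hours before viability readout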
Conditions: SU-DIPG-XVII viability, CellTiter-Glo ATP luminescence

SMILES	AC50	outcome
CCCCN(CCCC)CCC(O)c1cc2c(Cl)cc(Cl)cc2c2cc(C(F)(F)F)ccc12 (stereo unspecified)	26.3 µM (active)	–
CCC(=O)O[C@]1(C(=O)SCF)[C@H](C)C[C@H]2[C@@H]3C[C@H](F)C4=CC(=O)C=C[C@]4(C)[C@@]3(F)[C@@H](O)C[C@@]21C	–	inactive
CC1(C)O[C@@H]2C[C@H]3[C@@H]4C[C@H](F)C5=CC(=O)C=C[C@]5(C)[C@@]4(F)[C@@H](O)C[C@]3(C)[C@]2(C(=O)CO)O1	–	inactive
Cc1cn[nH]c1	–	inactive
CC(=O)O[C@H]1C[C@@H]2CC[C@@H]3[C@H](CC[C@@]4(C)[C@H]3C[C@H]([N+]3(C)CCCCC3)[C@@H]4OC(C)=O)[C@@]2(C)C[C@@H]1N1CCCCC1	–	inactive
NCCS(=O)(=O)O	–	inactive
C#C[C@]1(O)CC[C@H]2[C@@H]3CCc4cc(O)ccc4[C@H]3CC[C@@]21C	16.6 µM (active)	–
O=C(O)CSCC(=O)NC1CCSC1=O (stereo unspecified)	–	inactive
COc1ncnc(NS(=O)(=O)c2ccc(N)cc2)c1OC	–	inactive
COc1cc2c(N3CCN(C(=O)Nc4ccc(OC(C)C)cc4)CC3)ncnc2cc1OCCCN1CCCCC1	–	inactive
Cc1cc2c(C(C)C)c(O)c(O)c(C=O)c2c(O)c1-c1c(C)cc2c(C(C)C)c(O)c(O)c(C=O)c2c1O	7.42 µM (active)	–
Oc1ccc(OCc2ccccc2)cc1	–	inactive
CCOC(=O)O[C@]1(C(=O)OCCl)CC[C@H]2[C@@H]3CCC4=CC(=O)C=C[C@]4(C)[C@H]3[C@@H](O)C[C@@]21C	–	inactive
Cc1nc(-c2ccc(OCC(C)C)c(C#N)c2)sc1C(=O)O	–	inactive
Cc1cnc(C(=O)O)c[n+]1[O-]	–	inactive
CO[C@@H]1[C@@H](OC(N)=O)[C@@H](O)[C@H](Oc2ccc3c(O)c(NC(=O)c4ccc(O)c(CC=C(C)C)c4)c(=O)oc3c2C)OC1(C)C	–	inactive
COCCCOc1cc(C[C@@H](C[C@H](N)[C@@H](O)C[C@H](C(=O)NCC(C)(C)C(N)=O)C(C)C)C(C)C)ccc1OC	–	inactive
C[C@@H]1CN(c2c(F)c(N)c3c(=O)c(C(=O)O)cn(C4CC4)c3c2F)C[C@H](C)N1	–	inactive
O=NN(CCCl)C(=O)NC1CCCCC1	–	inactive
CNC[C@H](O)[C@@H](O)[C@H](O)[C@H](O)CO	–	inactive
CCC(C)n1ncn(-c2ccc(N3CCN(c4ccc(OC[C@H]5CO[C@](Cn6cncn6)(c6ccc(Cl)cc6Cl)O5)cc4)CC3)cc2)c1=O (stereo partly specified)	–	inactive
O=P(O)(O)C(O)(Cc1cccnc1)P(=O)(O)O	–	inactive
CN(C)c1ccc2nc3ccc(=[N+](C)C)cc-3sc2c1	5.9 µM (active)	–
CC1=C(C)C(=O)C(C(CCCCCC(=O)O)c2ccccc2)=C(C)C1=O (stereo unspecified)	–	inactive
C#CCN[C@@H]1CCc2ccccc21	–	inactive
CCCCCN(C)CCC(O)(P(=O)(O)O)P(=O)(O)O	–	inactive
CC(C)(C)NC(=O)[C@H]1CC[C@H]2[C@@H]3CC[C@H]4NC(=O)C=C[C@]4(C)[C@H]3CC[C@]12C	–	inactive

Test system: not listed separately
Test: growth inhibition of DIPG glioma cells, dose response, cell-based, SU-DIPG-XIII, MIPE4.0, CellTiter-Glo, qHTS (AID 1347061; cut-off not given, nearly all actives have AC50 up to about 37 µM;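 note: cells exposed to compound for 48 hours before readout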)
Conditions: SU-DIPG-XIII viability, CellTiter-Glo ATP luminescence

SMILES	outcome	AC50
CCCCN(CCCC)CCC(O)c1cc2c(Cl)cc(Cl)cc2c2cc(C(F)(F)F)ccc12 (stereo unspecified)	inactive	–
CC1(C)O[C@@H]2C[C@H]3[C@@H]4C[C@H](F)C5=CC(=O)C=C[C@]5(C)[C@@]4(F)[C@@H](O)C[C@]3(C)[C@]2(C(=O)CO)O1	inactive	–
CC(=O)O[C@H]1C[C@@H]2CC[C@@H]3[C@H](CC[C@@]4(C)[C@H]3C[C@H]([N+]3(C)CCCCC3)[C@@H]4OC(C)=O)[C@@]2(C)C[C@@H]1N1CCCCC1	inactive	–
NCCS(=O)(=O)O	inactive	–
O=C(O)CSCC(=O)NC1CCSC1=O (stereo unspecified)	inactive	–
COc1ncnc(NS(=O)(=O)c2ccc(N)cc2)c1OC	inactive	–
COc1cc2c(N3CCN(C(=O)Nc4ccc(OC(C)C)cc4)CC3)ncnc2cc1OCCCN1CCCCC1	inactive	–
Cc1cc2c(C(C)C)c(O)c(O)c(C=O)c2c(O)c1-c1c(C)cc2c(C(C)C)c(O)c(O)c(C=O)c2c1O	–	23.5 µM (active)
Oc1ccc(OCc2ccccc2)cc1	inactive	–
CCOC(=O)O[C@]1(C(=O)OCCl)CC[C@H]2[C@@H]3CCC4=CC(=O)C=C[C@]4(C)[C@H]3[C@@H](O)C[C@@]21C	inactive	–
Cc1nc(-c2ccc(OCC(C)C)c(C#N)c2)sc1C(=O)O	inactive	–
Cc1cnc(C(=O)O)c[n+]1[O-]	inactive	–
CO[C@@H]1[C@@H](OC(N)=O)[C@@H](O)[C@H](Oc2ccc3c(O)c(NC(=O)c4ccc(O)c(CC=C(C)C)c4)c(=O)oc3c2C)OC1(C)C	inactive	–
COCCCOc1cc(C[C@@H](C[C@H](N)[C@@H](O)C[C@H](C(=O)NCC(C)(C)C(N)=O)C(C)C)C(C)C)ccc1OC	inactive	–
CN1CCN2c3ccccc3Cc3ccccc3C2C1 (stereo unspecified)	inactive	–
C[C@@H]1CN(c2c(F)c(N)c3c(=O)c(C(=O)O)cn(C4CC4)c3c2F)C[C@H](C)N1	inactive	–
O=NN(CCCl)C(=O)NC1CCCCC1	inactive	–
CNC[C@H](O)[C@@H](O)[C@H](O)[C@H](O)CO	inactive	–
CCC(C)n1ncn(-c2ccc(N3CCN(c4ccc(OC[C@H]5CO[C@](Cn6cncn6)(c6ccc(Cl)cc6Cl)O5)cc4)CC3)cc2)c1=O (stereo partly specified)	inactive	–
O=P(O)(O)C(O)(Cc1cccnc1)P(=O)(O)O	inactive	–
CN(C)c1ccc2nc3ccc(=[N+](C)C)cc-3sc2c1	–	4.69 µM (active)
CC1=C(C)C(=O)C(C(CCCCCC(=O)O)c2ccccc2)=C(C)C1=O (stereo unspecified)	inactive	–
C#CCN[C@@H]1CCc2ccccc21	inactive	–
CCCCCN(C)CCC(O)(P(=O)(O)O)P(=O)(O)O	inactive	–
CC(C)(C)NC(=O)[C@H]1CC[C@H]2[C@@H]3CC[C@H]4NC(=O)C=C[C@]4(C)[C@H]3CC[C@]12C	–	11.8 µM (active)
